Experimental findings from PubChem BioAssay (NCI) are described below.

The structures appear in SMILES notation. About 83,000 compounds went through this panel and 20% of them were active in at least one assay; those are over-represented in the sample as a whole.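 The endpoint reported here, percent growth, reads 100 for growth as untreated, 0 for no net growth and -100 for all cells dead.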 Values without a mark were called inactive. Active and inactive are the calls of the source. The calls were made as follows: active = growth percent below 10; inactive = the rest.

Some test systems named below: NCI-H23 lung; NCI-H226 lung; NCI-H322M lung; HOP-62 NSCLC; HOP-92 NSCLC; NCI-H522 lung; A549/ATCC NSCLC; 786-0 renal; COLO 205 colon; DU-145 prostate; K-562 leukemia; MALME-3M melanoma; MDA-MB-231 breast; RXF 393 renal; SF-268 CNS; SF-295 CNS; SF-539 CNS; UACC-257 melanoma; M14 melanoma; NCI-H460 lung.
Holding throughout (assay): NCI-60 one-dose screen, 48 h (100 = growth as untreated, 0 = no growth, -100 = all killed)
What all share (conditions): 10 µM unless noted

Take `C[C@]12CCc3sc(Nc4ccc(O)cc4)nc3C1=CC[C@@H]1[C@@H]2CC[C@]2(C)C(=O)CC[C@@H]12`: the growth was 70.2% in the test on NCI-H23 lung; 103% in the test on NCI-H226 lung; 93.4% with NCI-H322M lung; 92.7% in the test with HOP-62 NSCLC; 126% in the test on HOP-92 NSCLC; -55.2% (active) in the test with NCI-H522 lung. Besides, the growth in the test on A549/ATCC NSCLC was 79.3%; with 786-0 renal, -3.03% (active); in the test on COLO 205 colon, 38.5%; in the test with DU-145 prostate, 10.4%; in the test with K-562 leukemia, 10.8%; with MALME-3M melanoma, 29.7%. Besides, the growth was 35.3% in the test on MDA-MB-231 breast; -16.2% (active) with RXF 393 renal; 58.3% with SF-268 CNS; 52.5% with SF-295 CNS; -3.84% (active) in the test on SF-539 CNS; 73.4% in the test with UACC-257 melanoma. Also, the growth with M14 melanoma was 58.1%.
Take `Nc1nc(=S)nc(N)[nH]1`: the growth in the test with NCI-H23 lung is 89.5%; in the test with NCI-H226 lung, 96.9%; in the test on NCI-H322M lung, 102%; with HOP-62 NSCLC, 89%; with NCI-H460 lung, 111%; in the test with NCI-H522 lung, 75.5%. For the same compound, the growth is 88.6% with 786-0 renal; 113% in the test with DU-145 prostate; 103% with K-562 leukemia; 102% in the test with MALME-3M melanoma; 92.1% with MDA-MB-231 breast; 101% in the test with RXF 393 renal. In addition, the growth in the test on SF-268 CNS is 93.3%; with SF-295 CNS, 95.9%; with SF-539 CNS, 97.1%; in the test with UACC-257 melanoma it was 87.2%; in the test on M14 melanoma it was 89.5%.
In the case of `CC[C@H](C)[C@H](NC(=O)CN(C)C)C(=O)N(C)[C@H](C[C@@H](OC(C)=O)c1nc(C(=O)NC23CC(C(=O)OC)(C2)C3)cs1)C(C)C`, the growth is 33.3% in the test on NCI-H23 lung; 35.2% in the test with NCI-H226 lung; 39.2% in the test with NCI-H322M lung; 20.1% in the test on HOP-62 NSCLC; 57.2% in the test on HOP-92 NSCLC; 12% in the test on NCI-H522 lung. Further, the growth is 19.3% in the test with A549/ATCC NSCLC; 26.4% with 786-0 renal; -35.8% (active) in the test with COLO 205 colon; 9.21% (active) in the test on DU-145 prostate; 9.47% (active) in the test with K-562 leukemia; 50.9% in the test on MALME-3M melanoma. Further, the growth was 1.51% (active) in the test with MDA-MB-231 breast; 8.43% (active) in the test with RXF 393 renal; 21.8% with SF-268 CNS; 13.8% in the test on SF-295 CNS; -8.6% (active) in the test on SF-539 CNS; 46.8% with UACC-257 melanoma. Also, in the test with M14 melanoma, the growth was -8.54% (active).
Regarding `CC(=O)c1cccc(S(=O)(=O)F)c1`, the growth was 100% in the test with NCI-H23 lung; 97.2% in the test with NCI-H226 lung; 95.6% in the test with NCI-H322M lung; 98.4% with HOP-62 NSCLC; 109% in the test with NCI-H460 lung; 89.8% in the test on NCI-H522 lung. Moreover, the growth is 98.6% with A549/ATCC NSCLC; 98.4% in the test with 786-0 renal; 114% with COLO 205 colon; 108% in the test with DU-145 prostate; 112% in the test with K-562 leukemia; 98.7% in the test with MALME-3M melanoma. In addition, the growth in the test with MDA-MB-231 breast is 104%; in the test on RXF 393 renal, 98.8%; with SF-268 CNS it was 108%; in the test on SF-295 CNS, 83.1%; in the test with SF-539 CNS, 89.1%; in the test with UACC-257 melanoma, 99.2%. In addition, the growth with M14 melanoma was 91.3%.
`C=CCOC(=O)C(Br)CC` (stereo not given): the growth with NCI-H23 lung is 99%; in the test with NCI-H226 lung, 101%; with NCI-H322M lung, 108%; with HOP-62 NSCLC, 108%; in the test on NCI-H460 lung it was 104%; in the test with NCI-H522 lung it was 99.2%. Also, the growth in the test with A549/ATCC NSCLC was 107%; in the test with 786-0 renal it was 106%; in the test on COLO 205 colon, 103%; with DU-145 prostate it was 108%; with K-562 leukemia it was 107%; in the test on MALME-3M melanoma, 99.9%. Also, the growth is 93.6% in the test with MDA-MB-231 breast; 118% in the test with RXF 393 renal; 106% in the test on SF-268 CNS; 109% in the test on SF-295 CNS; 100% in the test on SF-539 CNS; 104% in the test on UACC-257 melanoma. For the same compound, the growth in the test with M14 melanoma was 109%.
In the case of `O=c1[nH]c(=O)[nH]c(=O)[nH]1`, the growth in the test on NCI-H23 lung is 97.9%; in the test with NCI-H226 lung, 122%; in the test with NCI-H322M lung, 104%; in the test with HOP-62 NSCLC it was 85.2%; in the test with HOP-92 NSCLC, 113%; in the test with NCI-H522 lung it was 95.5%. Also, the growth in the test with A549/ATCC NSCLC is 108%; in the test with 786-0 renal it was 96.9%; in the test with COLO 205 colon, 115%; in the test with DU-145 prostate, 119%; in the test with K-562 leukemia, 65.2%; in the test on MALME-3M melanoma, 114%. Besides, the growth was 122% with MDA-MB-231 breast; 91.1% in the test on RXF 393 renal; 116% in the test on SF-268 CNS; 97.6% with SF-295 CNS; 104% in the test with SF-539 CNS; 146% in the test on UACC-257 melanoma. In addition, the growth with M14 melanoma was 111%.
For `COc1ccc2c(c1)c(-c1nc(-c3c[nH]c4ncccc34)cs1)cn2CCCCN1CCOCC1`, the growth in the test on NCI-H23 lung is 69.9%; in the test on NCI-H226 lung, 70.3%; in the test with NCI-H322M lung it was 57.2%; with HOP-62 NSCLC, 37.1%; with HOP-92 NSCLC, 43%; in the test with NCI-H522 lung it was 39.9%. The growth with A549/ATCC NSCLC was 49.7%; in the test with 786-0 renal, -43.7% (active); with COLO 205 colon, -100% (active); in the test on DU-145 prostate, 48.9%; in the test with K-562 leukemia it was -65.2% (active); with MALME-3M melanoma it was -66.7% (active). Also, the growth in the test on MDA-MB-231 breast is 23.4%; with RXF 393 renal, 31.9%; in the test with SF-268 CNS, 52.4%; in the test with SF-295 CNS, 13.1%; in the test with SF-539 CNS, 49.3%; in the test with UACC-257 melanoma, 79.5%. Further, the growth in the test on M14 melanoma was -53.5% (active).
For `Nc1c(Cl)c(Cl)nc(C(=O)O)c1Cl`, the growth in the test with NCI-H23 lung was 104%; in the test on NCI-H226 lung, 102%; in the test on NCI-H322M lung, 80.8%; in the test on HOP-62 NSCLC, 86.9%; with HOP-92 NSCLC it was 106%; in the test with NCI-H522 lung, 98.6%. The growth in the test with A549/ATCC NSCLC was 108%; with 786-0 renal, 103%; in the test with COLO 205 colon it was 117%; in the test with DU-145 prostate, 120%; in the test with K-562 leukemia it was 83.8%; with MALME-3M melanoma, 83.5%. The growth was 106% in the test on MDA-MB-231 breast; 136% with RXF 393 renal; 111% in the test with SF-268 CNS; 98.6% with SF-295 CNS; 84.9% in the test with SF-539 CNS; 108% in the test on UACC-257 melanoma. The growth with M14 melanoma was 104%.
